Several values for one entry are separate records, joined by “and”; a condition that tells them apart may be missing. Identical values can stand only once. Compounds without any hit were thinned out: in the full panel of roughly 83,000, 20% have a hit.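 Single-dose data. Exposure time 48 hours. Values below 10 considered active.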 Activity calls are given as the source filed them.

The results in this text go back to PubChem BioAssay (NCI).

Test systems include MOLT-4 leukemia; SR leukemia; RPMI-8226 leukemia; OVCAR-8 ovarian; OVCAR-5 ovarian; OVCAR-4 ovarian; SK-OV-3 ovarian; IGROV1 ovarian; OVCAR-3 ovarian; NCI/ADR-RES ovarian; T-47D breast; BT-549 breast; MDA-MB-435 melanoma; SW-620 colon; MCF7 breast; HCT-116 colon; HCC-2998 colon; KM12 colon; HS 578T breast.
What all share (experiment): NCI-60 one-dose screen, 48 h (100 = growth as untreated, 0 = no growth, -100 = all killed)
Common to all, as to settings: 10 µM unless noted

On to `Nc1ccc(S(=O)(=O)F)cc1`, for which the growth with MOLT-4 leukemia is 93.3% (inactive); in the assay on SR leukemia it was 84.7% (inactive); in the assay on RPMI-8226 leukemia it was 98.9% (inactive); in the assay with OVCAR-8 ovarian, 107% (inactive); in the assay with OVCAR-5 ovarian, 102% (inactive); in the assay on OVCAR-4 ovarian it was 130% (inactive). For the same compound, the growth was 105% (inactive) with SK-OV-3 ovarian; 105% (inactive) in the assay with IGROV1 ovarian; 111% (inactive) in the assay with OVCAR-3 ovarian; 107% (inactive) in the assay with NCI/ADR-RES ovarian; 96.4% (inactive) in the assay with T-47D breast; 104% (inactive) with BT-549 breast. Besides, the growth in the assay with MDA-MB-435 melanoma was 102% (inactive); in the assay with SW-620 colon, 105% (inactive); with MCF7 breast it was 106% (inactive); with HCT-116 colon it was 100% (inactive); in the assay with HCC-2998 colon, 103% (inactive); with KM12 colon it was 100% (inactive).

Turning to `O=C(O)CNCP(=O)(O)O`, the growth in the assay on MOLT-4 leukemia is 92.4% (inactive); in the assay on SR leukemia, 95.3% (inactive); with RPMI-8226 leukemia, 99.1% (inactive); in the assay on OVCAR-8 ovarian, 104% (inactive); in the assay with OVCAR-5 ovarian, 120% (inactive); in the assay with OVCAR-4 ovarian it was 111% (inactive). Moreover, the growth is 113% (inactive) in the assay on SK-OV-3 ovarian; 106% (inactive) with IGROV1 ovarian; 119% (inactive) with OVCAR-3 ovarian; 121% (inactive) with HS 578T breast; 110% (inactive) in the assay on NCI/ADR-RES ovarian; 111% (inactive) in the assay on T-47D breast. For the same compound, the growth in the assay with MDA-MB-435 melanoma is 104% (inactive); in the assay on SW-620 colon, 110% (inactive); with MCF7 breast, 96.2% (inactive); in the assay with HCT-116 colon, 103% (inactive); in the assay on HCC-2998 colon, 99.2% (inactive); in the assay on KM12 colon it was 113% (inactive).

For the compound `COc1ccc(/C=C(/C)[N+](=O)[O-])cc1OC`, the growth in the assay with MOLT-4 leukemia is 0.86% (active) and -1.19% (active); in the assay with SR leukemia it was -21.8% (active) and -5.49% (active); in the assay with RPMI-8226 leukemia, -17.9% (active) and -7.74% (active); in the assay on OVCAR-8 ovarian it was 6.5% (active); in the assay with OVCAR-5 ovarian, 91.4% (inactive) and 66.7% (inactive); in the assay on OVCAR-4 ovarian it was 32.7% (inactive). Besides, the growth was 112% (inactive) and 108% (inactive) in the assay on SK-OV-3 ovarian; 10.8% (inactive) and -20.9% (active) in the assay on IGROV1 ovarian; -94.1% (active) and -99.7% (active) in the assay on OVCAR-3 ovarian; 74.7% (inactive) and 3.26% (active) with NCI/ADR-RES ovarian; 2.51% (active) and -36.5% (active) in the assay with T-47D breast; 60.2% (inactive) in the assay with BT-549 breast. Further, the growth is 14.8% (inactive) and 8.73% (active) in the assay with MDA-MB-435 melanoma; -71.8% (active) and -74.3% (active) in the assay on SW-620 colon; -16.3% (active) and 4.76% (active) with MCF7 breast; -69.8% (active) and -100% (active) in the assay with HCT-116 colon; 35.9% (inactive) and 59.2% (inactive) with HCC-2998 colon; 49% (inactive) and 37.1% (inactive) with KM12 colon.

Take `O=C(O)c1ccccc1N(CCO)CCCl`: the growth in the assay on MOLT-4 leukemia is 98.3% (inactive); in the assay on SR leukemia it was 84.2% (inactive); in the assay on RPMI-8226 leukemia, 103% (inactive); in the assay on OVCAR-8 ovarian it was 101% (inactive); in the assay with OVCAR-5 ovarian, 92.3% (inactive); with OVCAR-4 ovarian, 108% (inactive). Moreover, the growth in the assay on SK-OV-3 ovarian is 108% (inactive); in the assay on IGROV1 ovarian, 88.6% (inactive); in the assay with OVCAR-3 ovarian it was 111% (inactive); in the assay with NCI/ADR-RES ovarian it was 95.1% (inactive); with T-47D breast, 87.6% (inactive); in the assay with BT-549 breast, 95.9% (inactive). The growth in the assay on MDA-MB-435 melanoma is 112% (inactive); in the assay on SW-620 colon, 107% (inactive); in the assay with MCF7 breast, 95.9% (inactive); in the assay on HCT-116 colon, 95.3% (inactive); with HCC-2998 colon it was 103% (inactive); in the assay on KM12 colon, 103% (inactive).

In the case of `C=C[Se]CC(=O)/C=C/c1ccccc1`, the growth was 79.5% (inactive) with MOLT-4 leukemia; 58.7% (inactive) with SR leukemia; 93.2% (inactive) in the assay with RPMI-8226 leukemia; 59.5% (inactive) with OVCAR-8 ovarian; 89.9% (inactive) in the assay on OVCAR-5 ovarian; 95.3% (inactive) in the assay on OVCAR-4 ovarian. Besides, the growth with SK-OV-3 ovarian is 53% (inactive); in the assay with IGROV1 ovarian it was 104% (inactive); in the assay with OVCAR-3 ovarian, 89.1% (inactive); in the assay with NCI/ADR-RES ovarian it was 87.9% (inactive); in the assay on T-47D breast, 82.3% (inactive); in the assay with BT-549 breast it was 108% (inactive). In addition, the growth in the assay with MDA-MB-435 melanoma is 83.7% (inactive); in the assay on SW-620 colon, 87.9% (inactive); in the assay with MCF7 breast, 87.2% (inactive); in the assay with HCT-116 colon, 56.1% (inactive); in the assay with HCC-2998 colon, 85.4% (inactive); in the assay on KM12 colon, 26.6% (inactive).

Regarding `CN(C)c1ccc([N+](=O)[O-])c([N+](=O)[O-])c1`, the growth was 107% (inactive) and 100% (inactive) with MOLT-4 leukemia; 78.3% (inactive) with SR leukemia; 106% (inactive) and 103% (inactive) in the assay with RPMI-8226 leukemia; 104% (inactive) and 96.3% (inactive) in the assay with OVCAR-8 ovarian; 113% (inactive) and 101% (inactive) with OVCAR-5 ovarian; 101% (inactive) in the assay with OVCAR-4 ovarian. The growth was 108% (inactive) and 112% (inactive) with SK-OV-3 ovarian; 112% (inactive) and 107% (inactive) in the assay on IGROV1 ovarian; 119% (inactive) and 125% (inactive) in the assay on OVCAR-3 ovarian; 104% (inactive) and 97.9% (inactive) with NCI/ADR-RES ovarian; 105% (inactive) and 97.2% (inactive) in the assay with T-47D breast; 90.5% (inactive) and 105% (inactive) in the assay with BT-549 breast. Moreover, the growth in the assay with MDA-MB-435 melanoma is 99% (inactive) and 97.1% (inactive); with SW-620 colon it was 101% (inactive) and 111% (inactive); in the assay on MCF7 breast, 83.6% (inactive) and 91% (inactive); in the assay with HCT-116 colon, 98.2% (inactive) and 102% (inactive); in the assay on HCC-2998 colon, 96.6% (inactive) and 107% (inactive); in the assay with KM12 colon it was 109% (inactive) and 112% (inactive).

For `CCOC(=O)c1ccccc1C(=O)OCC`, the growth in the assay with MOLT-4 leukemia was 101% (inactive); in the assay with SR leukemia it was 128% (inactive); in the assay on RPMI-8226 leukemia, 88.1% (inactive); in the assay on OVCAR-8 ovarian, 84% (inactive); with OVCAR-5 ovarian, 99.9% (inactive); in the assay on OVCAR-4 ovarian, 96.4% (inactive). Besides, the growth in the assay with SK-OV-3 ovarian was 113% (inactive); with IGROV1 ovarian, 64.7% (inactive); with OVCAR-3 ovarian it was 107% (inactive); in the assay with NCI/ADR-RES ovarian it was 102% (inactive); in the assay on T-47D breast, 100% (inactive); in the assay with BT-549 breast it was 95.6% (inactive). Besides, the growth with MDA-MB-435 melanoma is 91.5% (inactive); with SW-620 colon, 102% (inactive); in the assay with MCF7 breast, 97.8% (inactive); with HCT-116 colon it was 100% (inactive); with HCC-2998 colon, 110% (inactive); in the assay on KM12 colon it was 104% (inactive).
